Active and inactive are the calls of the source.
Assays:
[1] = test system: Plasmodium falciparum Sir2 (PF13_0152, Sir2A); assay: Plasmodium falciparum Sir2A binding compounds – biochemical, small-molecule microarray, 635 nm fluorescence, primary screen (AID 1098); settings: fluorescence 635 nm, higher = more signal;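 further: score merges spot fluorescence intensity with its signal-to-noise ratio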
[2] = probe aDKK1 binding to arrayed compounds – biochemical, biotinylated probe, 635/667 nm fluorescence, primary screen (AID 1099); settings: small-molecule microarray, higher = more signal;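 further: score merges 667nm spot fluorescence with signal to noise across triplicate slides; reference of the scale not given here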
[3] = probe aCHRDL2 binding to arrayed compounds – biochemical, biotinylated probe, 635/667 nm fluorescence, primary screen (AID 1100); settings: small-molecule microarray, higher = more signal
[4] = change in splice reporter luminescence, either direction, cell-based, HEK293, spliceosome inhibition project, primary screen (AID 1101); settings: HEK293 splicing luciferase reporter, 24 h, higher = more signal, called active from +8 up or from −8 down;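 further: HEK293 cells carrying a splicing-competent luciferase reporter gene; test concentration not given here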
[5] = molecular target: Fibroblast growth factor 10 (Homo sapiens) (UniProt O15520); assay: compounds binding fibroblast growth factor 10 – biochemical, small-molecule microarray, 635 nm fluorescence, primary screen (AID 1102); settings: FGF10 binding, fluorescence 635 nm, higher = more signal
Fibroblast growth factor 10 (Homo sapiens), sequence (O15520 whole entry, looked up): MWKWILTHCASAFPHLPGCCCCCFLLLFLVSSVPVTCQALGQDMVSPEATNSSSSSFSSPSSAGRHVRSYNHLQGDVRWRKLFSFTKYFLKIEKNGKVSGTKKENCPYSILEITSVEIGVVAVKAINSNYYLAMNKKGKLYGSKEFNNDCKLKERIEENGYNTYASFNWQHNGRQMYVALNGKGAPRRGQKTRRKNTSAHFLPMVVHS

[6] = test system: glycogen synthase kinase-3 (GSK3A per assay name; protocol says GSK3B); assay: compounds binding glycogen synthase kinase-3 – biochemical, small-molecule microarray, 635 nm fluorescence, GSK3A, primary screen (AID 1103); settings: fluorescence 635 nm, higher = more signal; further: the record names both GSK3A and GSK3B
[7] = molecular target: Epidermal growth factor receptor (Homo sapiens) (UniProt P00533); assay: compounds binding epidermal growth factor receptor – biochemical, small-molecule microarray, 635 nm fluorescence, primary screen (AID 1104); settings: EGFR binding, higher = more signal;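 further: score merges 667 nm emission intensity with spot signal to noise over triplicate slides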
Epidermal growth factor receptor (Homo sapiens), sequence (P00533 whole entry, looked up): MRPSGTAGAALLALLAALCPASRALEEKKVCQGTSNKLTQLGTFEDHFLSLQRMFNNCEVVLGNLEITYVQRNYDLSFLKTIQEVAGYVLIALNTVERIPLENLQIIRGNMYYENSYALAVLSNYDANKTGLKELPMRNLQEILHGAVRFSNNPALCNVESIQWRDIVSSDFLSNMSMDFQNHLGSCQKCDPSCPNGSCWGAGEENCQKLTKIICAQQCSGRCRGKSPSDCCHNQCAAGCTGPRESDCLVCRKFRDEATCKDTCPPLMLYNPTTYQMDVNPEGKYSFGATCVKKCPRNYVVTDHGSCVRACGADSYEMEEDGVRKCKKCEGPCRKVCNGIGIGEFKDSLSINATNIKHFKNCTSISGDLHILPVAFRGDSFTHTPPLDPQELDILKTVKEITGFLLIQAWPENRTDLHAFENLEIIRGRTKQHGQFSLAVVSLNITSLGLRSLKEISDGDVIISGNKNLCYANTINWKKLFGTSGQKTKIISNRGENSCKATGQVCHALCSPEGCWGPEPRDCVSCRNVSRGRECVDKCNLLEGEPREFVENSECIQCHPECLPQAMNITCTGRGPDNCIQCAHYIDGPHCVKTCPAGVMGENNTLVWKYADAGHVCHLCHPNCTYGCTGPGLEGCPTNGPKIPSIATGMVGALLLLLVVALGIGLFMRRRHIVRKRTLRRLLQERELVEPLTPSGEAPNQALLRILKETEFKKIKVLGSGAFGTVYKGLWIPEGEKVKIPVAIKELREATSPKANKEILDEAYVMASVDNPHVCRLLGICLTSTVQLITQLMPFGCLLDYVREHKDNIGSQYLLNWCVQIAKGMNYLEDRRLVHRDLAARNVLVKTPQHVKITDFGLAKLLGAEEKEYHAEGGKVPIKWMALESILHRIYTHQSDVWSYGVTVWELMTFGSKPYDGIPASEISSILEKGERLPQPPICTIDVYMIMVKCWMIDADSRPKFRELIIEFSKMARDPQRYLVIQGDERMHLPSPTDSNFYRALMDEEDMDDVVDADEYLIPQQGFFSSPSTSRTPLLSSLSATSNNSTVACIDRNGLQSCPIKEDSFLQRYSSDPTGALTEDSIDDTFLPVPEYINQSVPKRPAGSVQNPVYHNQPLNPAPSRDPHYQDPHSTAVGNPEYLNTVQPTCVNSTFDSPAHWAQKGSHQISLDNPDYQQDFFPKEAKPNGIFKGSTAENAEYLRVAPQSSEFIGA

[8] = molecular target: Follistatin-related protein 3 (Homo sapiens) (UniProt O95633); assay: compounds binding follistatin-related protein 3 – biochemical, small-molecule microarray, 635 nm fluorescence, primary screen (AID 1105); settings: FSTL3 binding, higher = more signal;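 further: score merges emission near 667 nm and signal to noise per printed spot across three slides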
Follistatin-related protein 3 (Homo sapiens), sequence (O95633 whole entry, looked up): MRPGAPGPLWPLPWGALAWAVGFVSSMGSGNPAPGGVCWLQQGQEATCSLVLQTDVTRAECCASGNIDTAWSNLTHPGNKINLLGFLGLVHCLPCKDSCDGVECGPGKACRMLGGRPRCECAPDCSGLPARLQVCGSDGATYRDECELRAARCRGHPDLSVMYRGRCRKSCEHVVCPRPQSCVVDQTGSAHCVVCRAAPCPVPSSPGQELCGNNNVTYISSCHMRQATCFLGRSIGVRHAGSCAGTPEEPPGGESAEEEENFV

[9] = molecular target: Dickkopf-related protein 1 (Homo sapiens) (UniProt O94907); assay: small molecules binding DKK1 protein – biochemical, small-molecule microarray, 635 nm fluorescence scan, primary screen (AID 1106); settings: higher = more signal;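 further: score merges emission near 667 nm with signal to noise over three replicate slides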
Dickkopf-related protein 1 (Homo sapiens), sequence (O94907 whole entry, looked up): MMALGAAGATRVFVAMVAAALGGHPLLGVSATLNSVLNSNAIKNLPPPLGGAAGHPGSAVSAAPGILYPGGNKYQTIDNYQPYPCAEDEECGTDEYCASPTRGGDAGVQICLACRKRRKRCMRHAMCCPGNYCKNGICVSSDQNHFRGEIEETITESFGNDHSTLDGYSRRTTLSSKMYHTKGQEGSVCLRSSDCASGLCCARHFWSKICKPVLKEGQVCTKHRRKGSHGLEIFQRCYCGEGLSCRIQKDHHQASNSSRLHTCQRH

[10] = test system: Inhibin beta A chain (activin A); assay: small molecules binding activin A – biochemical, small-molecule microarray, 635 nm fluorescence scan, primary screen (AID 1107); settings: INHBA, higher = more signal;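 further: mouse activin A protein probed at 4.33 µg/mL on printed slides; score merges bound-protein fluorescence near 667 nm with spot signal-to-noise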

| SMILES | composite z-score [1] | composite z-score [2] | composite z-score [3] | z-score [4] | composite z-score [5] | composite z-score [6] | composite z-score [7] | composite z-score [8] | composite z-score [9] | composite z-score [10] |
| --- | --- | --- | --- | --- | --- | --- | --- | --- | --- | --- |
| COCCCNC(=O)[C@]1(CCS(=O)(=O)c2ccccc2)N=C(c2ccc(OCCCO)cc2)O[C@@H]1c1ccccc1CN=[N+]=[N-] | 1.51 | 1.41 | 1.26 | -0.325 (inactive) | 1.54 | 1.32 | 0.233 | 1.2 | -0.0602 | 0.746 |
| CC(c1ccccc1)C(O)C1C=CC2C(=O)N(c3ccccc3)C(=O)C2N1Nc1ccc([N+](=O)[O-])cc1 (stereo not given) | 1.38 | 0.831 | 0.862 | -0.43 (inactive) | 0.781 | 1.3 | 0.424 | 1.23 | -0.405 | 0.854 |
| CCOC(=O)C[C@H]1[C@H](OC(=O)c2ccc(C(=O)c3ccccc3)cc2)[C@@H](NC(=O)Cc2ccc(OC)cc2)c2cc(OCCCO)ccc2N1C(=O)c1ccccc1 | -0.186 | 0.0467 | 0.521 | -0.449 (inactive) | 0.281 | -0.0732 | 0.12 | -0.0059 | 0.0251 | 0.643 |
| O=c1n(-c2ccccc2)c(=O)n2n1CC(COc1ccccc1)=C([C@H](O)CCc1ccccc1)[C@@H]2CO | -0.0946 | -0.342 | -0.313 | -1.54 (inactive) | 0.692 | -0.0688 | 0.0867 | 0.0711 | 0.291 | 1.03 |
| C[C@@H]1ON(c2ccc(C(=O)OC(C)(C)C)cc2)[C@H](c2ccc(O)cc2)[C@H]1C(=O)N1C(=O)OC[C@H]1Cc1ccccc1 | 0.632 | 0.0187 | -0.369 | 0.121 (inactive) | 0.663 | 1.06 | 0.365 | 0.431 | 0.449 | -0.0851 |
| CCOC(=O)C[C@H]1[C@H](OC(=O)c2ccccc2-c2ccccc2)[C@@H](NC(=O)c2ccc(-c3ccccc3)cc2)c2cc(OCCCO)ccc2N1C(=O)c1ccc2ccccc2n1 | 0.533 | -0.293 | -0.0904 | 0.224 (inactive) | 0.948 | 0.749 | 0.247 | 0.749 | 0.204 | 0.392 |
| CN(C)CCCNC(=O)[C@@H]1c2ccccc2C(=O)N(Cc2ccccc2Cl)[C@H]1c1ccc(CO)cc1 | -0.405 | 0.0414 | 0.366 | -0.738 (inactive) | -0.497 | 0.333 | -0.493 | -0.89 | 0.0146 | 0.828 |
| COc1cc2c(cc1O)C(C)N(Cc1ccc([N+](=O)[O-])o1)CC2 (stereo not given) | 1.38 | 0.749 | 0.879 | 0.286 (inactive) | 0.675 | 0.899 | -0.459 | 0.574 | -0.0673 | 1.31 |
| COC(=O)[C@@]1(Cc2ccc(OC)cc2)[C@H]2c3cc(C(=O)N4CCCC4)n(Cc4cccc5ccccc45)c3C[C@H]2CN1C(=O)c1ccccc1 | 0.654 | 0.741 | 1.08 | -0.261 (inactive) | 0.821 | 0.407 | -0.282 | 0.293 | -0.724 | 0.849 |
| CCOc1cc(C(O)C2C=CC3C(=O)N(C)C(=O)C3N2Nc2ccccc2)ccc1O (stereo not given) | 0.764 | 0.791 | 0.0692 | 0.719 (inactive) | 0.736 | 0.57 | 0.0228 | 0.0592 | -0.329 | 0.569 |
| C=C(CCCC)/C(=C/C[C@@H](OC(=O)c1ccncc1)c1ccccc1OCCO)c1cnc2ccccc2c1 | 1.26 | 0.276 | 0.178 | 1.03 (inactive) | 1.44 | 1.15 | 1.02 | 1.33 | 0.736 | 1.69 |
| C=CCC(OC(C)=O)[C@@H]1[C@@H](N(Cc2cccc3ccccc23)C(=O)Cc2ccc(F)cc2)c2cc(OCCCO)ccc2N1C(=O)c1ccc2ccccc2n1 (stereo not given in full) | 0.12 | 0.195 | 0.429 | 0.866 (inactive) | -0.0905 | -0.329 | -0.06 | -0.159 | -0.305 | 1.36 |
| NCCCCCNC(=O)[C@@H]1C[C@@H]2C(=O)NCC(=O)N2[C@@H]1c1cccc(OCCO)c1 | 1.06 | 0.237 | 0.0759 | -0.852 (inactive) | 1 | 1.26 | 0.396 | 0.669 | 1.05 | 0.732 |
| Cc1ccc(S[C@]2(C(=O)NCC(F)(F)F)CC(=O)N(Cc3ccccc3)[C@@H]2c2ccc(CO)cc2I)cc1 | 1.37 | 0.307 | 0.264 | -0.432 (inactive) | -0.376 | -0.342 | -0.592 | -0.507 | -0.813 | 0.548 |
| COc1ccccc1CN1C(=O)c2ccccc2[C@](Cc2ccccc2I)(C(=O)NCC(F)(F)F)[C@@H]1c1ccc(CO)cc1 | 1.31 | 0.984 | 0.854 | 0.377 (inactive) | 0.7 | 1.29 | -0.24 | 1.1 | -0.532 | 0.513 |
| C=CCC(OC(C)=O)[C@@H]1[C@@H](N(Cc2ccc(-c3cccc(C(F)(F)F)c3)o2)C(=O)c2ccc(-c3ccccc3)cc2)c2cc(OCCCO)ccc2N1C(=O)c1ccc2ccccc2n1 (stereo not given in full) | -0.219 | 0.148 | 0.202 | 0.39 (inactive) | 0.129 | -0.587 | -0.049 | 0.472 | -0.0126 | 1.28 |

| SMILES | composite z-score [1] | composite z-score [2] | composite z-score [3] | z-score [4] | composite z-score [5] | composite z-score [6] | composite z-score [7] | composite z-score [8] | composite z-score [9] | composite z-score [10] |
| --- | --- | --- | --- | --- | --- | --- | --- | --- | --- | --- |
| CC(C)C(=C=CC[C@H](O)c1ccc(OCCO)cc1)C[C@H](O)c1ccccn1 | 0.471 | -0.0813 | -0.233 | -0.544 (inactive) | 0.275 | 0.372 | -0.511 | -0.11 | -0.478 | -0.262 |
| COC(=O)[C@@]1(Cc2ccc(OC)cc2)[C@H]2c3cc(C(=O)N4CCCC4)n(Cc4c(-c5ccccc5)noc4C)c3C[C@H]2CN1C(=O)c1ccccc1 | 0.743 | 1.08 | 1.12 | -3.14 (inactive) | 1.4 | 0.495 | 0.713 | 1.2 | -0.414 | 0.641 |
| COC(=O)[C@@]1(Cc2ccccc2)[C@@H]2C(=CC(=O)[C@H]2CC(=O)C(=O)N(C)C)CN1C(=O)c1ccccc1 | 0.971 | 1.08 | 1.17 | 2.93 (inactive) | 0.473 | 0.982 | 0.159 | 0.471 | -0.465 | 1.25 |
| COc1ccc([Si](C)(C)[C@@H]2[C@@H](CC(=O)N(CCO)Cc3ccccc3)O[C@]3(C(=O)N(c4ccccc4)c4ccccc43)[C@H]2C)cc1 | 0.908 | -0.262 | -0.426 | -2.14 (inactive) | 0.766 | 0.629 | 0.954 | 1.21 | 0.95 | 0.872 |
| CCCCCCCCCCC(O)C1C=CC2C(=O)N(C)C(=O)C2N1NC(=O)OC(C)(C)C (stereo not given) | 0.18 | -0.0906 | 0.0331 | 11.3 (active) | -0.737 | 0.386 | -0.0167 | -0.112 | -0.145 | 0.417 |
| CC(C)(C)N1CC=CC23O[C@@H]4C=CCOC(=O)[C@@H]4[C@H]2C(=O)N(CCCCCCO)[C@@H]3C1=O (stereo not given in full) | 1.09 | -0.102 | 0.65 | 0.804 (inactive) | -1.59 | -0.708 | -1.04 | -1.34 | -1.34 | 0.294 |
| NCCCCCCNC(=O)[C@@H]1C[C@@H]2C(=O)N[C@@H](CCCCN)C(=O)N2[C@@H]1c1cccc(OCCO)c1 | 1.85 | 0.772 | 1.14 | -0.615 (inactive) | 0.243 | 0.543 | 0.412 | 0.171 | 1.64 | 0.702 |
| C=CCC(OC(C)=O)[C@@H]1[C@@H](N(Cc2cccc3ccccc23)C(=O)Cc2ccc(OC)cc2)c2cc(OCCCO)ccc2N1C(=O)c1ccc2ccccc2n1 (stereo not given in full) | -0.316 | -0.0805 | 0.144 | -0.326 (inactive) | 0.103 | -0.135 | 0.124 | 0.484 | -0.0462 | 1.33 |
| NC(=O)NCC#Cc1ccc2c(c1)[C@]1(C(=O)N2)[C@H](C(=O)NC[C@H](O)c2ccccc2)[C@H]2C(=O)O[C@H](c3ccccc3)[C@H](c3ccccc3)N2[C@@H]1c1ccc(OCCO)cc1 | 0.0395 | 0.72 | 0.879 | 0.822 (inactive) | 0.566 | 0.0382 | -0.464 | 0.0489 | -0.246 | 1.04 |
| COc1ccc(-c2nc(-c3ccccc3)c3c(c2C)CO[Si]3(C(C)C)C(C)C)cn1 | -0.18 | -0.0958 | -0.505 | 0.0313 (inactive) | 0.984 | 0.729 | -0.0277 | 0.446 | 0.125 | 0.468 |
| CN(C)CCCNC(=O)[C@@]1(c2ccc([N+](=O)[O-])cc2)CC(=O)N(CC23CC4CC(CC(C4)C2)C3)[C@@H]1c1ccc(CO)cc1I | 1.59 | -0.0761 | 0.407 | -0.854 (inactive) | 0.879 | 0.556 | 0.555 | 1.34 | 1.08 | 0.0974 |
| C=CCC(OC(C)=O)[C@@H]1[C@@H](N(Cc2cc3ccccc3o2)C(=O)Cc2ccc(F)cc2)c2cc(OCCCO)ccc2N1C(=O)c1ccc2ccccc2c1 (stereo not given in full) | -0.365 | -0.0572 | 0.165 | 0.111 (inactive) | -0.234 | -0.711 | 0.0137 | 0.331 | 0.0521 | 1.04 |
| OCCCC1=CC(c2ccc(CN3CCCC3)cc2)N(Cc2sc3ccccc3c2Cl)CC1 (stereo not given) | 1.39 | 0.14 | 0.504 | -1.07 (inactive) | 1.03 | 1.3 | 0.62 | 0.854 | 0.771 | 1.41 |
| Cc1ccc(S[C@]2(C(=O)O)CC(=O)N(Cc3cc(C(F)(F)F)cc(C(F)(F)F)c3)[C@@H]2c2ccc(CO)cc2)cc1 | 1.2 | 0.326 | 1.14 | -0.262 (inactive) | -1.65 | -1.03 | -1.89 | -1.92 | -2.26 | -0.131 |
| [N-]=[N+]=NCc1ccccc1C[C@@]1(C(=O)N2CCCCC2)N=C(c2ccc(OCCCO)cc2)O[C@@H]1c1ccccc1 | 0.884 | 0.542 | 0.751 | -0.422 (inactive) | 0.384 | 0.0635 | -0.451 | -0.281 | -0.849 | 1.05 |

Source: PubChem BioAssay
